PubChem BioAssay (Tox21)
Inconclusive results are not listed. Active and inactive are the calls of the source. Unless noted, the call rests on the fitted dose curve; in most records, active means well fitted curve in the direction sought with a large enough effect in the repeat runs; inconclusive means weak or mixed curves; inactive means no such curve, though single readings can be large; an effect the other way counts as inactive or inconclusive.

Experiments:
[1] = biological target: Retinoic acid receptor RXR-alpha (Homo sapiens) (UniProt P19793); assay: qHTS assay to identify small molecule agonists of the RXR signaling pathway (AID 1159527; calls by dose curve; further: nearly all actives have a fitted effect of over 35% in size)
In short: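 Using 9-cis retinoic acid as the reference agonist, chemicals were tested in HEK 293T cells […] for 16 hr; substrate loading lasted 2 hr at room temperature.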

[2] = qHTS assay to identify small molecule agonists of the RXR signaling pathway - cell viability counter screen (AID 1159529); further: series mostly up to about 77 µM; nearly all actives have a fitted effect of over 50% in size
In short: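 Compounds dissolved in DMSO were pinned onto HEK 293T cells carrying a beta-lactamase reporter under RXR-alpha control and incubated 16 hr. Cytotoxicity was then quantified by CellTiter-Glo luminescence.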

[3] = qHTS assay to identify small molecule antagonists of the retinoid acid receptor (RAR) signaling pathway - cell viability counter screen (AID 1159551); further: nearly all actives have a fitted effect of over 35% in size
In short: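 Seed C3RL4 cells; next day add compound, then retinol to 1 uM final; incubate 6 h at 37 C; add CellTiter-Glo; read luminescence after 30 min at RT.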

[4] = qHTS assay to identify small molecule antagonists of the retinoic acid receptor (RAR) signaling pathway (AID 1159552; further: nearly all actives have a fitted effect of over 50% in size)
In short: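 Test chemicals and DMSO controls were pin-transferred onto C3RL4 cells a day after seeding; retinol (1 uM final) followed at once. Luminescent reporter output was quantified after 6 hr of co-incubation and 30 min with detection reagent.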

[5] = qHTS assay to identify small molecule agonists of the retinoic acid receptor (RAR) signaling pathway (AID 1159553)
In short: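 Activation of retinol signaling was monitored via a RARE luciferase reporter in C3RL4 cells. After 6 hr compound treatment at 37 C, detection reagent was added for 30 min at room temperature before luminescence reading.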

[6] = qHTS assay to identify small molecule antagonists of the estrogen related receptor (ERR) signaling pathway from Tox21 library - cell viability counter screen (AID 1224834); further: nearly all actives have a fitted effect of over 30% in size
In short: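 CellTiter-Fluor fluorescence measured; ERR cells; 17.5 h compound incubation at 37 C; 30 min reagent step.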

[7] = biological target: Luciferin 4-monooxygenase (Photinus pyralis) (UniProt P08659); assay: qHTS assay to identify small molecule inhibitors of firefly luciferase (AID 1224835); further: series mostly up to about 120 µM; nearly all actives have a fitted effect of over 25% in size
In short: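 Quantitative HTS format; KM concentrations of both substrates. Purified P. pyralis FLuc activity quantified from luminescence images.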

[8] = qHTS assay to identify small molecule agonists of the constitutive androstane receptor (CAR) signaling pathway - cell viability counter screen (AID 1224836); further: series mostly up to about 92 µM; nearly all actives have a fitted effect of over 45% in size
In short: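 23 h treatment, 37 C, 5% CO2. Cell line: HepG2 stably expressing hCAR with a CYP2B6-2.2kb construct. Co-treatment: PK11195, 0.75 uM final. Read-out: CellTiter-Fluor fluorescence intensity.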

[9] = qHTS assay to identify small molecule antagonists of the constitutive androstane receptor (CAR) signaling pathway - cell viability counter screen (AID 1224837); further: series mostly up to about 92 µM; nearly all actives have a fitted effect of over 45% in size
In short: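 Using CellTiter-Fluor, viability is scored in HepG2 cells stably carrying hCAR and a 2.2kb CYP2B6 reporter after 23 hr compound exposure across 15 concentrations, with CITCO present at 50 nM.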

[10] = qHTS assay to identify small molecule antagonists of the estrogen related receptor signaling pathway with the pleiotropic PPARgamma coactivator (PGC) from Tox21 10K library - cell viability counter screen (AID 1224840; active means well fitted cell-killing curve with a large enough effect in the repeat runs, not every such curve was filed as active; further: nearly all actives have a fitted effect of over 40% in size)
In short: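 Here the PGC/ERR cells serve as a cytotoxicity control: they are exposed to compounds for 17.5 hours at 37 C, and live-cell signal is quantified using CellTiter-Fluor fluorescence.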

[11] = qHTS assay to identify small molecule antagonists of the estrogen related receptor signaling pathway with the pleiotropic PPARgamma coactivator (PGC) from Tox21 10K library (AID 1224841; call rule not given here; further: series mostly up to about 92 µM; actives are mostly falling curves and most rising ones were filed inactive; nearly all actives have a fitted effect of over 50% in size)
In short: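 Each well held 2,000 PGC/ERR cells, pre-incubated six hours (37 C, 5% CO2). Test substances in DMSO were added by pin tool and left for 18 h at 37 C before luciferase detection by One-Glo.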

[12] = biological target: Nuclear receptor subfamily 1 group I member 3 (Homo sapiens) (UniProt Q14994); assay: qHTS assay to identify small molecule antagonists of the constitutive androstane receptor (CAR) signaling pathway (AID 1224838);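 further: HepG2 cells stably expressing hCAR with CYP2B6 luciferase reporter stimulated by CITCO; nearly all actives have a fitted effect of over 40% in size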
In short: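 Reporter luminescence was quantified after 24 h exposure of hCAR/CYP2B6-2.2kb double-stable HepG2 cells to compounds at 15 concentrations in the presence of 50 nM CITCO final.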

[13] = qHTS assay to identify small molecule agonists of the estrogen related receptor signaling pathway with the pleiotropic PPARgamma coactivator (PGC) from Tox21 10K library (AID 1224842); further: nearly all actives have a fitted effect of over 15% in size
In short: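 PGC/ERR reporter cells (NTP line) were seeded 2,000 per well, rested 6 h at 37 C/5% CO2, then pin-dosed with compounds in DMSO for 18 h at 37 C; luciferase read by One-Glo luminescence after 30 min at room temperature.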

[14] = biological target: Nuclear receptor subfamily 1 group I member 3 (Homo sapiens) (UniProt Q14994); assay: qHTS assay to identify small molecule agonists of the constitutive androstane receptor (CAR) signaling pathway (AID 1224839);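 further: HepG2 cells stably carrying human CAR and a CYP2B6 luciferase reporter; series mostly up to about 92 µM; nearly all actives have a fitted effect of over 15% in size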
In short: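 Compounds tested at 15 concentrations on HepG2 cells stably harbouring hCAR and CYP2B6-2.2kb reporter constructs, co-treated with PK11195 (0.75 uM final), 24 h at 37 C; luminescent reporter signal quantified.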

Measured: Potency

Sequence of Nuclear receptor subfamily 1 group I member 3 (Homo sapiens) (Q14994 whole entry, looked up): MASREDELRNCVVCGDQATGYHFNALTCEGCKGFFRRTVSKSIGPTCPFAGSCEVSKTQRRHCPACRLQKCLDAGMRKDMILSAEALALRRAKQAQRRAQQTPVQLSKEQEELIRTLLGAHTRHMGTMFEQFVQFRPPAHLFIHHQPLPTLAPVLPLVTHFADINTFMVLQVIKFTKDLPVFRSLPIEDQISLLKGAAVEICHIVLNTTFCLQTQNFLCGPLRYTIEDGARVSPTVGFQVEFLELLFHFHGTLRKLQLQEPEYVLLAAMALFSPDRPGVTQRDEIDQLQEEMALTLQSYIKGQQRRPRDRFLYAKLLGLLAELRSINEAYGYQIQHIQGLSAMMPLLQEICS
Sequence of Luciferin 4-monooxygenase (Photinus pyralis) (P08659 whole entry, looked up): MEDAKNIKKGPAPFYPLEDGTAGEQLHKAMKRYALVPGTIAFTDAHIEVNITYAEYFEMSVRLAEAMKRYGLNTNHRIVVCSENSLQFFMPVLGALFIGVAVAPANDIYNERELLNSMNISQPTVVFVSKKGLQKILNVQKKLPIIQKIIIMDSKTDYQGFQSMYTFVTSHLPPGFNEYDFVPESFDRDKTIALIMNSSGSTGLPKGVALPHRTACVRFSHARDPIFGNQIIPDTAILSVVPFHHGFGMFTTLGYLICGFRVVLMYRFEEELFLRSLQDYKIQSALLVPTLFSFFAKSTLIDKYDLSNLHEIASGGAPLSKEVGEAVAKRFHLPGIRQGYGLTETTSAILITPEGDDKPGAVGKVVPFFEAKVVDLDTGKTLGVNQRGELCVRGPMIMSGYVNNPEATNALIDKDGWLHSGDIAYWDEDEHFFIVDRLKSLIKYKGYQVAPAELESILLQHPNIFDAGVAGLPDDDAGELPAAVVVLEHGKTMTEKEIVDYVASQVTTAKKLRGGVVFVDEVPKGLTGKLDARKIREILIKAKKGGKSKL
Sequence of Retinoic acid receptor RXR-alpha (Homo sapiens) (P19793 whole entry, looked up): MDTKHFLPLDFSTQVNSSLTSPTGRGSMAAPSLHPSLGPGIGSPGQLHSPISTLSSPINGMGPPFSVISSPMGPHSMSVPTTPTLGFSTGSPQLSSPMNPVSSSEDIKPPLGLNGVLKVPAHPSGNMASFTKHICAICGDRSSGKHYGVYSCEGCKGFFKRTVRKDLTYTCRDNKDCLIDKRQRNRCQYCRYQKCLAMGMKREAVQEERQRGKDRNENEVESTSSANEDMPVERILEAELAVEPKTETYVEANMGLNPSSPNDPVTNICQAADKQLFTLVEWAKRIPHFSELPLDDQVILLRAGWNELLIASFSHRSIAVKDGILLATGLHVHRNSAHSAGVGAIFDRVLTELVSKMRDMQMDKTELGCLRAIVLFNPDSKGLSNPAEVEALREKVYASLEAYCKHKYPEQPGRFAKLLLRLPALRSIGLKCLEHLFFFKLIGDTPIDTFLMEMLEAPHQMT

CC(=O)OC1C2(C)CCC(C2)C1(C)C (stereo not given)
not listed: [12] | [13] | [14]
inactive: all other assays above

CC(CNC1CCCCC1)OC(=O)c1ccccc1 (stereo not given)
not listed: [13] | [14]
inactive: all other assays above

COc1ccccc1OCC(O)COC(N)=O (stereo not given)
not listed: [14]
inactive: all other assays above

C1CCOC1
not listed: [7] | [14]
inactive: all other assays above

O=c1[nH]c(=O)n([C@H]2C[C@H](O)[C@@H](CO)O2)cc1C(F)(F)F
not listed: [12]
inactive: all other assays above

O=C(O[C@@H](C(=O)O)[C@@H](OC(=O)c1ccccc1)C(=O)O)c1ccccc1
not listed: [11]
inactive: all other assays above

CCOC(=O)c1ccccc1O
not listed: [12] | [14]
inactive: all other assays above

CN1CCN(c2c(F)cc3c(=O)c(C(=O)O)cn4c3c2SCC4)CC1
not listed: [6] | [11] | [13]
inactive: all other assays above

CCCCNCCCC
not listed: [13] | [14]
inactive: all other assays above

CCOc1ccc(NS(=O)(=O)c2ccc(N)cc2)nn1
not listed: [11] | [12] | [13] | [14]
inactive: all other assays above

NC(=O)Cc1cccc(C(=O)c2ccccc2)c1N
not listed: [11] | [13] | [14]
inactive: all other assays above

C=O
not listed: [7] | [14]
inactive: all other assays above

CCCOCCC
not listed: [6] | [11] | [13]
inactive: all other assays above

CN1C(=O)CC(c2ccccc2)C1=O (stereo not given)
not listed: [11] | [12] | [13]
inactive: all other assays above

CC(C)(C)C1CCCCC1=O (stereo not given)
not listed: [6] | [11] | [13]
inactive: all other assays above

CC(=O)O[C@H]1CC[C@@]2(C)C(=CC[C@@H]3[C@@H]2CC[C@]2(C)C(C(C)=O)=CC[C@@H]32)C1
not listed: [11] | [13] | [14]
inactive: all other assays above

CCOC(=O)[C@H](CCc1ccccc1)N[C@@H](C)C(=O)N1Cc2cc(OC)c(OC)cc2C[C@H]1C(=O)O
not listed: [11] | [12] | [13] | [14]
inactive: all other assays above

N#Cc1ccc(C(c2ccc(C#N)cc2)n2cncn2)cc1
not listed: [11] | [12] | [13] | [14]
inactive: all other assays above

O=[N+]([O-])c1nccn1CO[C@@H](CO)[C@H](O)CO
not listed: [12] | [14]
inactive: all other assays above

OCCN(CCO)c1ccccc1
not listed: [11] | [12] | [13] | [14]
inactive: all other assays above

CCOC(=O)C(Br)c1ccccc1 (stereo not given)
not listed: [7] | [11] | [13] | [14]
inactive: all other assays above

CCCNC(C)C(=O)Nc1c(C)csc1C(=O)OC (stereo not given)
not listed: [12] | [14]
inactive: all other assays above
